High-throughput results deposited in PubChem BioAssay by National Center for Advancing Translational Sciences (NCATS).
This is one part of a sample in which hits are shown more often than they occur.
Pf Dd2 growth: Plasmodium falciparum Dd2 growth inhibition. Potency, µM (highest dose often 28.9 µM), usual class: inhibitors. 4.3% of 120,000 active. P. falciparum Dd2 growth, SYBR Green, 72 h. AID 1347417; active = well fitted inhibition curve with a large enough effect; note: nearly all actives have a fitted effect of over 65% in size
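Readout: SYBR Green fluorescence, 485 nm excitation, 535 nm emission, after ~16 h lysis at 37C. Before that, Dd2-infected red cells (2.5% hematocrit) grew 72 h with compound, 29 uM top final concentration.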
Numbers stand for hits; 0 = inactive; [ ] = remark or other dose.

SMILES | Pf Dd2 growth
CCOc1ccccc1NC(=O)Cc1csc(COc2cccc(C)c2)n1 | 11µM
CCN(CC)CCNC(=O)c1ccc2c(c1)sc1nc(-c3ccc(F)cc3)cn12 | 3.2µM
COc1cccc(C(=O)N2CCC3(C2)C(=O)N(CCc2ccccc2)c2ccccc23)c1 (stereo unspecified) | 7.9µM
CCC(CC)NC(=O)C1CCc2ncc(-c3ccsc3)n2C1 (stereo unspecified) | 0
CN[C@@H](CC(C)C)C(=O)N[C@H]1CCN2C(=O)c3cc(-c4ccc(OC)cc4OC)ccc3NC(=O)[C@@H]2C1 | 0
Cc1noc(C)c1-c1cc(-c2ccc(CO)cc2)cn2cncc12 | 0
O=C(Nc1cccc(Cl)c1Cl)c1ccc2c(c1)N(Cc1cccc(Cl)c1)C(=O)c1ccccc1S2(=O)=O | 5.62µM
CC(=O)N1CCc2c(sc3c2c(=O)n(-c2ccccc2)c(=O)n3CC(=O)Nc2cccc(C)c2)C1 | 0
CC(=O)Nc1ccc(NC(=O)CCNc2c(-c3ccc(F)cc3)nc3cnccn23)cc1 | 0
O=C(Nc1ccc(Oc2ccccc2)cc1)N[C@H]1CO[C@H]2[C@@H]1OC[C@H]2OC(=O)Nc1cccc2ccccc12 | 0
O=C(Cc1ccncc1)N1CCC(N2C(=O)C3(CCCCC3)C2c2ccccc2)CC1 (stereo unspecified) | 0
O=C(Cn1cc(C(=O)c2ccco2)c2ccccc21)Nc1ccccc1C(F)(F)F | 0
O=C(NC1CCNCC1)C1CCN(c2nc(-c3ccccc3)nc3c2CCC3)CC1 | 0
COc1ccc(C2(C(=O)N3CCC([C@H]4[C@@H](OC)C(=O)N4C(C)C)CC3)CC2)cc1 | 0
CCOC(=O)c1ccc(NC(=O)c2ccc3c(c2)N(CC)C2CCCCN2C3=O)cc1 (stereo unspecified) | 0
CCc1nc2c(c(-c3ccc(Cl)cc3)n1)CN(C(=O)Nc1ccccc1)CC2 | 11.2µM
COc1cc(C2c3c(oc4ccc(C)cc4c3=O)C(=O)N2Cc2ccc(F)cc2)ccc1O (stereo unspecified) | 0
COc1ccc(OC2CN(S(=O)(=O)c3c(C)noc3C)C2)cc1 | 0
CNC(=O)C1CCc2ncc(-c3ccsc3)n2C1 (stereo unspecified) | 0
COC(=O)CNC(=O)c1nc(-c2ccc(Cl)cc2Cl)c2cnccn12 | 0
COCCn1cc(CN2CCN(c3ccccn3)CC2)ccc1=O | 0
CCCNC(=O)N1CCC2(CCCCO2)CC1 | 0
COCCCNc1oc(-c2ccc(COc3ccccc3C)o2)nc1C#N | 0
Cc1cn(CC(=O)NC(c2nnc3n2CCNCC3)C(C)C)c(=O)[nH]c1=O (stereo unspecified) | 0
O=C(NCc1ccc(F)cc1)c1nc(-c2ccc(Cl)cc2)c2ccccn12 | 10µM
SMILES | Pf Dd2 growth
Cc1cc(C)cc(-n2c(SCC(=O)Nc3ccc4c(c3)OCCO4)nc3c([nH]c4ccccc43)c2=O)c1 | 0
O=C(c1ccc(C(F)(F)F)cc1)N1CCC2(C1)C(=O)N(Cc1ccccc1)c1ccccc12 (stereo unspecified) | 0
c1ccc(Cn2cc(CN3CCCOCC3)c(-c3cc4ccccc4o3)n2)cc1 | 11.2µM
COCC(=O)NC[C@@H]1C=C(C)[C@H](CC(=O)N2CCCC2)C[C@H]1C(C)C | 0
COc1ccc(NC(=O)Cn2cnnn2)c(NC(=O)C(C)C)c1 | 0
COCC1CN(C2CCC2)CC12CCN(C(=O)c1nccn1C)CC2 (stereo unspecified) | 0
CCCN(CC1CCOC1)S(=O)(=O)c1cc(F)ccc1F (stereo unspecified) | 0
CN(Cc1cccnc1)C(=O)c1c(OCC2CC2)cc(=O)n2c1CCCCC2 | 0
CNC(=O)N1CCCC(c2nc(C(C)C)no2)CCNC(=O)CC1 (stereo unspecified) | 0
COc1cccc(C(=O)N2CCC3(CC2)CC(OCC2CC2)CCO3)c1 (stereo unspecified) | 0
Cc1ccn2c(Nc3c(C)cccc3C)c(-c3ccsc3)nc2c1 | 11µM
COCC(=O)N[C@@H]1CN(Cc2ccccc2C)C[C@H]1CO | 0
CCc1ccc(-n2c(=O)c3cccnc3n2CC(=O)Nc2ccccc2C(F)(F)F)cc1 | 11µM
C[C@@]1(O)CCN(CC2CCCCC2)C[C@H]1N1CCCC1 | 0[5.79 µM]
COc1ccc(NC(=O)Cn2nc3n(c2=O)CCCC3)cc1OC | 0
Cc1ccncc1C(=O)N1C[C@@H](COc2ccccc2)[C@H](C(N)=O)C1 | 0
O=C(CCC1CCCC1)N1CCc2c([nH]c3ccccc23)C1c1ccc(F)cc1 (stereo unspecified) | 11.2µM
CC(C)c1ccc([S+](=O)([O-])c2nnn3c2nc(NCc2ccncc2)c2ccccc23)cc1 | 0
COc1ccc2[nH]c(C(=O)N3CCC4(CC3)CC(c3nc(C)no3)N(C)C4)cc2c1 (stereo unspecified) | 7.9µM
NC(=O)[C@@H]1CN(C(=O)CCn2cccn2)C[C@H]1COc1ccccc1 | 0
